Compound activity (PubChem)
The full list was thinned out, with hits kept by preference.
IL1B secr inh – qHTS for Inhibitors of Inflammasome Signaling: IL-1-beta AlphaLISA Primary Screen; THP-1 LPS/ATP IL-1B secretion, AlphaLISA, 16 h; hits give low values; activity change, % at 57.5 µM; hit rate 4.7% among 360,000; AID 743279, 2014; in the data active means activity change below about -50%; inconclusive means mostly about -30% to -49%
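Secreted IL-1B measured by AlphaLISA bead assay after 16 h compound exposure of THP-1 cells; compounds (final up to 57.5 uM) added 1 h before LPS (250 ng/mL) and ATP (1.25 mM) stimulation; lower signal means less secretion.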
ALOX12 inh – Primary qHTS assay for inhibitors of human arachidonate 12S-lipoxygenase (ALOX12): Round 2; purified 12hLO, xylenol orange hydroperoxide absorbance; Potency, µM (series often up to 108 µM), without a hit: top-dose activity change, negative = inhibition, usual class: inhibitors; Polyunsaturated fatty acid lipoxygenase ALOX12 (Homo sapiens), P18054; hit rate 1.1% among 580,000; further: potency means the concentration at half of the fitted maximal effect
Target sequence (P18054 whole entry, looked up): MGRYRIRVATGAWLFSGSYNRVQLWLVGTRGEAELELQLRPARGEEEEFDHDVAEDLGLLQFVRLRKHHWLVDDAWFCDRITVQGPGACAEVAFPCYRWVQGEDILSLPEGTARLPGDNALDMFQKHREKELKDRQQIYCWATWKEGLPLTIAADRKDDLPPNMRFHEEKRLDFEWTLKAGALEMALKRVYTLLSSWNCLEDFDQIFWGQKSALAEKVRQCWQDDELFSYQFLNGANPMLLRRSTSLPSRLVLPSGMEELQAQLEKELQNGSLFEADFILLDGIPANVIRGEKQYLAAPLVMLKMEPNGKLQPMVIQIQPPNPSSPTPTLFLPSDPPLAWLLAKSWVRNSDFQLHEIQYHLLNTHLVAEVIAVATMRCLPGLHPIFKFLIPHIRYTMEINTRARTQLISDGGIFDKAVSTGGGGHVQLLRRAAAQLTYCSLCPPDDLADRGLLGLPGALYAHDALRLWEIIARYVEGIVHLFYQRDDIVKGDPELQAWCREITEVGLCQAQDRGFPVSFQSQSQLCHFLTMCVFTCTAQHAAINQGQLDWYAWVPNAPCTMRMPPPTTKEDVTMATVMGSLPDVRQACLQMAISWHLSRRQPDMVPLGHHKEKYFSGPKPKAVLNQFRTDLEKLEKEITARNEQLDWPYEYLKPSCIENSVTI
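Purified human 12hLO (150 nM final) in 25 mM Hepes, 0.01% Triton X-100, pH 7.0 was preincubated 15 min at room temperature with compound. Then 40 uM arachidonic acid was added, 30 min. Hydroperoxide was read by Fe-XO absorbance ratio 573/405 nm.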
HT1080-NT tox – qHTS for induction of synthetic lethality in tumor cells producing 2HG: qHTS for the HT-1080-NT fibrosarcoma cell line. HT-1080-NT fibrosarcoma viability, CellTiter-Glo ATP luminescence, 48 h. Potency, µM (doses to about 46.1 µM), inactives show at the highest dose activity, negative = less viability, actives largely listed as cytotoxic. hit rate 1.6% among 360,000. AID 686970, 2013;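 further: NT is the 2HG producing partner of a matched IDH1 knockdown line; potency means the concentration at half of the fitted maximal effect; 0% = DMSO-treated cells and -100% = media-only wells without cells; nearly all actives have a fitted effect of over 55% in size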
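Fibrosarcoma NT cells, 750 per well in 5% FBS RPMI, were exposed to compound for 48 hours. Viability: CellTiter-Glo luminescence.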
TDP1 cell CPT – qHTS for Inhibitors of human tyrosyl-DNA phosphodiesterase 1 (TDP1): qHTS in cells in presence of CPT; chicken DT40 Tdp1-/-;hTDP1 cells + 20 nM CPT, ATP luminescence, 48 h; Potency, µM (doses to about 46.2 µM), for inactives: at the top dose activity change, negative = growth inhibition, most hits filed as inhibitors; hit rate 12% among 420,000; further: potency means the concentration at half of the fitted maximal effect; nearly all actives have a fitted effect of over 55% in size
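Chicken DT40 Tdp1-/- cells stably complemented with human TDP1 were seeded at 400 cells/well in medium containing 20 nM camptothecin, exposed to pin-transferred compounds, and grown at 37 °C for at least 48 hr. Viability was read as ATP luminescence.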
TDP1 cell noCPT – qHTS for Inhibitors of human tyrosyl-DNA phosphodiesterase 1 (TDP1): qHTS in cells in absence of CPT. DT40 Tdp1-/- hTDP1 cells, no CPT, ATP luminescence, 48 h. Potency, µM (series often up to 46.2 µM), for inactives: at the highest dose activity change, negative = growth inhibition, hits mostly inhibitors. hit rate 15% among 420,000; further: potency means the concentration at half of the fitted maximal effect; nearly all actives have a fitted effect of over 55% in size
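Cells were dispensed at 400 per well, compounds added by pin tool, plates incubated ≥48 hr at 37 °C, then CellTiter-Glo added for 30 min at room temperature before luminescence reading. Line: DT40 Tdp1-/- complemented with hTDP1; camptothecin omitted.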
HT1080 IDH1KD tx – qHTS for induction of synthetic lethality in tumor cells producing 2HG: qHTS for the HT-1080-IDH1KD cell line. HT-1080 IDH1 knockdown viability, ATP luminescence, 48 h. Potency, µM (titrated, usually from 46.1 µM), for the others: top-dose activity, negative = toxicity, hits mostly cytotoxic. hit rate 2% among 360,000. AID 686971, 2013;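 further: potency means the concentration at half of the fitted maximal effect; 0% = DMSO wells and -100% = cell-free medium wells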
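Cytotoxicity counter-line: IDH1KD HT-1080, 48 h, CellTiter-Glo. Curves classed by r2, magnitude and activity.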
* = called active by the depositor; ? = inconclusive; nt = not tested or not shown; [ ] = dose if it differs, or a comment. Unless noted, the call rests on the fitted dose curve; in most records, active means well fitted curve in the direction sought with a large enough effect; inconclusive means small, poorly fitted or top-dose-only effect, or another doubt; inactive means no such curve, though single readings can be large; an effect the other way counts as inactive or inconclusive. Unless noted, on the % scale 0 is the no-effect control and ±100 the full control effect.

SMILES	IL1B secr inh	ALOX12 inh	HT1080-NT tox	TDP1 cell CPT	TDP1 cell noCPT	HT1080 IDH1KD tx
COc1ccc(NC(=O)CCn2c(=S)[nH]c3ccccc3c2=O)cc1OC	0.0	9.4%	18.4%	-9.2%	-0.9%	4.2%
COc1ccc(-c2cc(NC=O)c3ncc(-c4cccc(C(C)=O)c4)n3c2)cc1	53.1	?	-28.4%	?	18.4µM*	?
COc1ccc(/C=C2\OC(=S)N(C)C2=O)cc1	9.7	-11.2%	-0.5%	-10.5%	-19.1%	3.0%[9.24 µM]
CC(C)(C)c1cc2nc(NCCOc3ccccc3)ccn2n1	9.7	-2.9%	-19.1%	?	?	-18.1%
O=C(NCC(Cl)c1ccc2ccccc2c1)c1c(F)cccc1F (stereo not drawn)	-4.8	35.5µM*	-10.7%	-7.7%	-4.1%	1.1%
Cc1cc(C)n2nc3nc(N4CCCCC4)nc(-c4ccco4)c3c2n1	7.4	nt	8.6%	14.6µM*	20.6µM*	8.6%
COc1cccc(CC(=O)N2CCCCCCNC(=O)[C@H]3C[C@H](c4nc(C(C)C)no4)C[C@H]32)c1	nt	16.6%	nt	nt	nt	nt
C[C@]12c3[nH]c4cc(-c5ccco5)ccc4c3CCN1C(=O)[C@@H](CC(=O)NCC13CC4CC(CC(C4)C1)C3)C[C@@H]2C(=O)N1CCCCC1	?	-24.9%	-28.3%	5.17µM*	6.51µM*	?
O=C(C[C@@H]1C/C=C\CC[C@@H](Cc2ccc(F)cc2)C(=O)OC[C@@H]2CCCN2C1=O)N[C@H](CO)Cc1ccccc1	-6.7	?	-0.8%	16.4µM*	18.4µM*	-7.5%
C=CCn1c(Cc2ccccc2)nc2c(cnn2-c2ccccc2)c1=O	13.8	?	?	?	23.1µM*	?
CCN(C(=O)c1cc2c(=O)[nH]c3ccc(C)cc3c2s1)c1ccc(OC)cc1	-9.9	0.0%	-2.7%	29.1µM*	9.2µM*	-1.3%
CC1=C(C(=O)Nc2ccc(Cl)cc2)C(c2ccccc2)n2ncc(C(=O)Nc3ccccc3)c2N1 (stereo not drawn)	nt	-21.7%	nt	20.6µM*	14.6µM*	nt
CCOC(=O)C1CCN(S(=O)(=O)c2ccc3[nH]c4c(c3c2)CCCC4)CC1	44.4	11.7%	-10.7%	?	-18.8%	24.6%
O=C(NC(=S)NNC(=O)c1ccccc1O)c1cccs1	19.6	?	?	23.1µM*	25.9µM*	-20.6%
O=C(Nc1ccc(Cl)cc1)Nc1ccc(N2CCOCC2)cc1	110.8	0.0%	-0.6%	?	18.4µM*	-8.8%
COc1ccc(Br)c(C(=O)Nc2cccc(S(=O)(=O)N3CCOCC3)c2)c1	13.5	8.1%	-1.6%	8.1%	?	0.0%
CC(C)NC(=O)C1COC2(CCN(C(=O)c3cccc(Cl)c3)CC2)N1C(=O)c1ccc(F)cc1 (stereo not drawn)	nt	12.9%	nt	nt	nt	nt
C(=C\c1ccccc1)/C=N/Nc1nc(N2CCOCC2)nc(N2CCOCC2)n1	-7.3	?	-0.4%	-11.0%	?	-1.2%
Cn1cnnc1SCC(=O)N1CCC(Cc2ccccc2)CC1	-0.9	10.2%	-5.1%	?	18.4µM*	-6.3%
C=CCNC(=O)C[C@@H]1CCN(C(=O)C2CC2)C[C@@H]1CC	nt	5.4%[176 µM]	nt	nt	nt	nt
CN(C)c1cc(N/N=C/c2ccc(Cl)cc2)nc(N(C)C)n1	-3.1	-11.5%	-17.6%	?	18.4µM*	-14.6%
Cc1ccc(S(=O)(=O)N2c3ccccc3CC2C)cc1 (stereo not drawn)	-3.4	-4.0%	?	?	?	?
Cc1ccc(C(=O)N2c3ccccc3N=C(c3ccccc3)C2C(=O)NC(C)C)cc1 (stereo not drawn)	-0.5	?	?	-25.4%	?	-28.3%
COc1ccccc1CC(=O)Nc1ccc2nc(Nc3cccc(Cl)c3)cc(C)c2c1	nt	-17.6%	nt	20.6µM*	16.4µM*	nt
COc1ccc(S(=O)(=O)N2CCc3ccccc32)cc1NC(C)=O	20.4	1.0%	9.2µM*	-3.0%	-29.5%	?
SMILES	IL1B secr inh	ALOX12 inh	HT1080-NT tox	TDP1 cell CPT	TDP1 cell noCPT	HT1080 IDH1KD tx
CCCC1=[N+](CC(=O)c2ccc(C)cc2)CCn2cccc21	-1.7	-24.4%	-5.2%	?	18.4µM*	-15.9%
O=C(c1ccc(S(=O)(=O)Nc2ccc(F)cc2)cc1)N1CCN(c2ccccn2)CC1	-54.1*	-13.5%	-8.5%	?	18.4µM*	-23.2%
CC(C)C(CC(=O)O)c1ccc(Cl)cc1 (stereo not drawn)	nt	-21.2%	nt	nt	nt	nt
COc1cccc2c(=O)c3c(cnn3C)n(C)c12	-53.9*	0.0%	-3.4%	-10.3%	?	-7.9%
CC1(c2cccc(Br)c2)NC(=O)N(CC(=O)Nc2ccc(F)cc2)C1=O (stereo not drawn)	-21.7	-15.1%	-18.5%	-21.0%	?	-17.3%
COc1ccc(NC(=O)C2CCCN2S(=O)(=O)c2cccs2)c([N+](=O)[O-])c1 (stereo not drawn)	-12.2	-1.5%	-4.7%	20.6µM*	10.3µM*	-13.9%
CN(C)c1ncc2nc(-c3ccc(Cl)cc3)c(=O)n(Cc3cccs3)c2n1	nt	-18.1%	nt	0.6%	-6.9%	nt
CN(C)N(Cc1ccccc1)C(=O)C(O)(c1ccccc1)c1ccccc1	-5.9	1.8%	0.0%	?	25.9µM*	-0.2%
Cc1nc2ccc(S(=O)(=O)NC(C(=O)N3CCN(c4ccc(Cl)cc4)CC3)C(C)C)cc2s1 (stereo not drawn)	nt	-25.4%	nt	?	?	nt
Nc1nccnc1C(=O)NCCc1cn2ccccc2n1	nt	11.3%	nt	nt	nt	nt
Cc1cc(C(=O)N2CCCC(C(=O)c3ccc4ccccc4c3)C2)nn1C (stereo not drawn)	-8.7	-16.7%	-3.1%	?	20.6µM*	-24.5%
Cc1nnc(SCC(=O)N2c3ccccc3C(C)(c3ccccc3)CC2(C)C)s1 (stereo not drawn)	-75.7*	8.0%	-18.3%	16.4µM*	11.6µM*	-10.6%
Cc1cc(/C=N/n2c(COc3ccccc3)nc3ccccc3c2=O)c(O)c([N+](=O)[O-])c1	40.2	-6.2%	?	16.4µM*	20.6µM*	?
COc1ccc(/C=c2\sc3nc(=O)c(C)nn3c2=O)c(OC)c1	4.8	2.8%	8.7%	6.5%	-11.4%	3.4%
N#Cc1cc(C(=O)c2cc(Cl)ccc2O)cn(C2CC2)c1=O	nt	-15.7%	nt	nt	nt	nt
CC1(C)CCCC(C)(C#CCN2CCN(C(c3ccccc3)c3ccccc3)CC2)O1 (stereo not drawn)	nt	10µM*	nt	nt	nt	nt
CC1=NS(=O)(=O)N(Cc2ccccc2)C=C1C(=O)OCc1nc(-c2ccccc2Cl)no1	nt	0.5%	nt	nt	nt	nt
